In PubChem BioAssay AID2762 (National Center for Advancing Translational Sciences (NCATS), 2010):
Inconclusive results are not listed. The source made the active and inactive calls. The call rests on the fitted dose curve; in most records, active means well fitted inhibition curve with a large enough effect; inconclusive means small, poorly fitted or top-dose-only effect, or effect the other way; inactive means no such curve, though single readings can be large or run the other way.

target: Nuclear receptor ROR-gamma (Mus musculus) (UniProt P51450); test: Concentration response confirmation assay for inhibitors of ROR gamma transcriptional activity; settings: Drosophila S2 Gal4-RORgamma UAS-luciferase, 20 h; series mostly up to 46.1 µM; activity change, negative = inhibition: at the top concentration
Sequence (P51450 whole entry, looked up, the tested form may be a part): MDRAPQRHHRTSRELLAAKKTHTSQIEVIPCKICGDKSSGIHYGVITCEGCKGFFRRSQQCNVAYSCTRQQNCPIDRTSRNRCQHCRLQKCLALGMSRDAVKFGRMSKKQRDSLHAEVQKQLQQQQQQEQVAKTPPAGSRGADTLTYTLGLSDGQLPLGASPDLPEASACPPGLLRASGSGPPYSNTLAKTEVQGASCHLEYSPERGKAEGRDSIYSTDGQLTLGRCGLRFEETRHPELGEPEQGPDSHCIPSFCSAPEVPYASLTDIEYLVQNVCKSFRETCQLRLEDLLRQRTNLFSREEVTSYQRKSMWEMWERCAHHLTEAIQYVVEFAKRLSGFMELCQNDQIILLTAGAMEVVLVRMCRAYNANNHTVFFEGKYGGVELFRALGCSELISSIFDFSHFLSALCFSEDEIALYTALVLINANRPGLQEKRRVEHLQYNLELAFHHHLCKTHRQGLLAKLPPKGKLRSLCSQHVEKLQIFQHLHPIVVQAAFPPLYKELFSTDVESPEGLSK
Procedure, shortened: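 Using a luciferase readout, inhibitors were identified by reduced reporter activity in Drosophila cells coexpressing a copper-inducible Gal4–ROR gamma fusion and UAS-driven Photinus luciferase, incubated 20 hr after 700 uM copper sulfate.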

Potency, active:
COc1ccc2nc(N3C(=O)CNC3=S)sc2c1 1990 nM
NC(=O)/C=C/C(=O)Nc1ccc(Cl)cc1 8880 nM
COc1ccc(-n2ncc(Cl)c(Cl)c2=O)cc1 8880 nM
CCN1CCCc2cc(CN(CCN3CCOCC3)C(=S)Nc3ccc(C)cc3)ccc21 9960 nM
CCOc1ccc(C(=O)Nc2nc3ccccc3[nH]2)cc1OCC 11200 nM
Cc1cccc(-c2nc3cc(NC(=O)C4CCCO4)ccc3o2)c1 (centres undefined) 396 nM
COc1ccc(C(=O)/C=C/c2ccc(OC)cc2OC)c(O)c1 888 nM
CCOC(=O)c1sc(NC(=O)c2ccc(S(=O)(=O)N(C)C)cc2)nc1C 79.1 nM
CCN1C(=O)/C(=C/c2ccc(N3CCCC3)cc2)NC1=S 6280 nM
O=C(/C=C/c1ccc(S(=O)(=O)N2CCOCC2)cc1)NC(=S)Nc1ccc(N2CCOCC2)cc1 9960 nM
COc1ccc2oc(=O)c(C(=O)Nc3ccccc3C)cc2c1 1250 nM
COc1cc(C2c3cc4c(cc3C(OC3OC5COC(c6cccs6)OC5C(O)C3O)C3COC(=O)C23)OCO4)cc(OC)c1O (centres undefined) 4990 nM
Oc1ccc(COCc2ccccc2)c2cccnc12 1580 nM
CCN(CC(=O)Nc1ccc2c(c1)CCC2)Cc1nc2ccccc2c(=O)[nH]1 8880 nM
COC(=O)c1ccc(OCC(=O)c2ccc(O)cc2O)cc1 125 nM
O=S(=O)(c1ccc(NC(=S)N/N=C/c2ccc(Oc3ccccc3)cc2)cc1)N1CCOCC1 1120 nM
COC(=O)c1ccc(Oc2cc(C)nc(-n3nc(C)cc3C)n2)cc1 1580 nM

Activity change, negative = inhibition, inactive:
CCOC(=O)c1oc2cccc(OCC(O)CNC(C)C)c2c1C (centres undefined) 16.8%
Cc1sc2ncnc(Sc3nnc4sc5ccccc5n34)c2c1C -0.98%
c1ccc(Cn2c(-c3ccccc3)c[n+]3c2SCCC3)cc1 22.7%
CCC(C)[C@H](NC(=O)NCc1ccco1)C(=O)O (some centres undefined) -9.58%
O=[N+]([O-])c1ccccc1/C=C/C=N/n1c(-c2ccc(Cl)cc2)n[nH]c1=S 29.3%
O=C(COc1ccccc1Cl)NCCCN1CCOCC1 -9.29%
Cc1cc(C)c(S(=O)(=O)NCCn2ccc3ccccc32)c(C)c1 -4.64%
O=C(NC(=S)Nc1nc(-c2ccc(Br)cc2)cs1)c1cccnc1 -22.4%
CCOC(=O)C1CCN(c2ncnc3c2cnn3-c2ccc(OC)cc2)CC1 9.59%
O=C(O)c1ccc(/C=N/n2cc(-c3ccccc3)[nH]c2=S)cc1 11.8%
Cc1ccc(-c2n[nH]c(=S)n2/N=C/C=C\c2ccccc2[N+](=O)[O-])cc1 -29.5%
O=C(Cn1c(=O)oc2ccc(Cl)cc21)Nc1ccon1 11.1%
